For some of these results: Potency and affinity values are given separately.
Tests used:
Design in all cases: scale not given: direction of the effect not stated beside the values
[1] = molecular target: Protein translocase subunit SecA (Escherichia coli (strain K12)) (UniProt P10408); assay: Assay to Identify E. coli SecA ATPase Inhibitors; assay type: functional; details: 30 µM
[2] = molecular target: T1, Ubiquitin-activating enzyme e1, putative (Leishmania donovani (strain BPK282A1)) (UniProt E9BSI1); assay: Leishmania donovani Ubiquitin Activating Enzyme (LdE1); assay type: functional; details: 30 µM
T1 sequence (whole entry): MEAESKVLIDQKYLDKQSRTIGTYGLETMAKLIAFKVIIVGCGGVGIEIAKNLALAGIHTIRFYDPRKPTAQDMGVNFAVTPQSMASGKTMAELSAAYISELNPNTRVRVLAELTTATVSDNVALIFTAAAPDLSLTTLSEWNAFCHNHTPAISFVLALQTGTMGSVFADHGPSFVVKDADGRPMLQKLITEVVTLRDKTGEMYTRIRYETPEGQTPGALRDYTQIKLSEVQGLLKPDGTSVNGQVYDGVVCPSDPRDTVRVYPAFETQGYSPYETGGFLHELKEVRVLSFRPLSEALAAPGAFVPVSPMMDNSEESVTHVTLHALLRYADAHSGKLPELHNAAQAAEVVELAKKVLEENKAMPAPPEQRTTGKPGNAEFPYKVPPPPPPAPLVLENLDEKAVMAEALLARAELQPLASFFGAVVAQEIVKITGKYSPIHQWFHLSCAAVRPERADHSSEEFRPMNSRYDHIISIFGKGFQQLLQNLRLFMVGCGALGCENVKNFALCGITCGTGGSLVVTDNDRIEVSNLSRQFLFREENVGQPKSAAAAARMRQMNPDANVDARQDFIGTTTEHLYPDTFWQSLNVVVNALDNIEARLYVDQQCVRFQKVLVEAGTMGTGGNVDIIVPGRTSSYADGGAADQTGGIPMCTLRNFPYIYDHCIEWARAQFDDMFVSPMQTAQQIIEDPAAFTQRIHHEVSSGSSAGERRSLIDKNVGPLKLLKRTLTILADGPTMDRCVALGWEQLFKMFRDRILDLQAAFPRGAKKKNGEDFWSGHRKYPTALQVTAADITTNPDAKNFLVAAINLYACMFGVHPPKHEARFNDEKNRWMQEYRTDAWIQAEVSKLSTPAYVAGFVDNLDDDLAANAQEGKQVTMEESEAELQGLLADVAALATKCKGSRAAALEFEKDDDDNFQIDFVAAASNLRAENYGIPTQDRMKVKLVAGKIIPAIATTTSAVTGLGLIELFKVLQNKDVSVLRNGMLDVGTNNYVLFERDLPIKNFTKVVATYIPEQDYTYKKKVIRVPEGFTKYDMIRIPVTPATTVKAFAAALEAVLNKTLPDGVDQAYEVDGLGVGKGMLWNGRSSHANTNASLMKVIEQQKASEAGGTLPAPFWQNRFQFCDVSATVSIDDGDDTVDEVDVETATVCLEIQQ

[3] = molecular target: AMP-activated protein kinase, AMPK (Homo sapiens) (UniProt P54646+O43741+P54619+Q9UGJ0+Q9Y478+Q13131+Q9UGI9); assay: AMP-dependent Kinase enzyme assay. An in vitro enzyme assay that detects ADP turnover that is directly proportional to AMPK activity. This uses naive AMPK that is activated during the assay with MK-8722; assay type: functional; details: 30 µM
[4] = molecular target: Sialic acid-binding Ig-like lectin 9 (Homo sapiens) (UniProt Q9Y336); assay: Hs-Siglec9 ALPHAscreen SOP 20170721; details: 10 µM
[5] = test system: Trypanosoma cruzi; assay: Trypanosoma cruzi phosphomannomutase and mannose-1-phosphate guanylyltransferase assay; assay type: functional; details: 10 µM
[6] = molecular target: T2, Arginase-2, mitochondrial (Homo sapiens) (UniProt P78540); assay: in vitro enzyme assay to detect the production of urea directly proportional to the activity of Arginase II; assay type: functional; details: 33.3 µM; note: in the data most compounds retested in dose-response had high values
T2 sequence (whole entry): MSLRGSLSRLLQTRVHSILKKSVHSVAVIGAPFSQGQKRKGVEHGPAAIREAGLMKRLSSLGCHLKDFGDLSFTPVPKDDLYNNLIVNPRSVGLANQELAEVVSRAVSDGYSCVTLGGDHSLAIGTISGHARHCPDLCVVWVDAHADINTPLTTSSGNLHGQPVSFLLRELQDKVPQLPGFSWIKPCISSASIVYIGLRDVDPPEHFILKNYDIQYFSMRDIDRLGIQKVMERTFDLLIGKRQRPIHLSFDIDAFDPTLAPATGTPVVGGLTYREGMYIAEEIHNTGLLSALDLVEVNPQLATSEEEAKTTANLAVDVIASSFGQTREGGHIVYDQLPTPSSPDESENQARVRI

[7] = molecular target: T3, Proteasome subunit beta (Trypanosoma cruzi) (UniProt O96673); assay: Trypanosoma cruzi proteasome chymotrypsin-like activity (TcProtChymo) assay.; note: in the data most compounds retested in dose-response had high values; assay type: functional; details: 9.37 µM
T3 sequence (whole entry): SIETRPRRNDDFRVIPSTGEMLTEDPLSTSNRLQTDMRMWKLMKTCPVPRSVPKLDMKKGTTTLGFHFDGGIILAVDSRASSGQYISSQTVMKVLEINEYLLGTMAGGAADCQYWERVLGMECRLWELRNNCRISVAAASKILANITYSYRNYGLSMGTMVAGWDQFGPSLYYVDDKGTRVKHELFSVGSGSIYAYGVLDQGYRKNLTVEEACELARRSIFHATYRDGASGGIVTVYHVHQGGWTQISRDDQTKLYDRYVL

[8] = species: Homo sapiens; assay: To identify inhibition of the IFN signalling (Jak-Stat) pathway via expression of an eGFP reporter gene under the control of an IFN-stimulated response element (ISRE) containing MxA promoter.; assay type: functional; details: 30 µM
[9] = molecular target: T4, Tyrosyl-tRNA synthetase, putative (Trypanosoma cruzi (strain CL Brener)) (UniProt Q4DSP6); assay: Trypanosoma cruzi tyrosyl tRNA synthetase (TcYRS) _High Tyrosine SOP; assay type: functional; details: 30 µM; note: in the data most compounds retested in dose-response had high values
T4 sequence (whole entry): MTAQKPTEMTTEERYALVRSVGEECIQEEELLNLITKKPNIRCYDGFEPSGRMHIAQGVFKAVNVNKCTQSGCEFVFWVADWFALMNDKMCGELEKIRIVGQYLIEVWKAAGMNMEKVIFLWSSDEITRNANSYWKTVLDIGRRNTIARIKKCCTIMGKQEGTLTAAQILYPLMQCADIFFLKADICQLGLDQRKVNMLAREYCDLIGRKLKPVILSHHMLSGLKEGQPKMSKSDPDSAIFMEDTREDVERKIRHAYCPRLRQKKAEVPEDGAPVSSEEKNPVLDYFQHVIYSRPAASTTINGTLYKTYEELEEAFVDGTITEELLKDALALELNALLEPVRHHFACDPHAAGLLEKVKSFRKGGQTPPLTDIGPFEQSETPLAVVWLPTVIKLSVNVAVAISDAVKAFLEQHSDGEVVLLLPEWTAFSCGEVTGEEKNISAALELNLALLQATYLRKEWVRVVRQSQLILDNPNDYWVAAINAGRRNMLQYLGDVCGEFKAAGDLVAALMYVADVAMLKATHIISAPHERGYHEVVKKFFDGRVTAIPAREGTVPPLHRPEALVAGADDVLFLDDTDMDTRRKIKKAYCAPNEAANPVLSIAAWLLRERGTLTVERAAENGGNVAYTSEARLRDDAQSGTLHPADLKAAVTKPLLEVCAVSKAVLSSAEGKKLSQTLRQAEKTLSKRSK

[10] = molecular target: T4, Tyrosyl-tRNA synthetase, putative (Trypanosoma cruzi (strain CL Brener)); assay: Trypanosoma cruzi tyrosyl tRNA synthetase (TcYRS) SOP; assay type: functional; details: 30 µM
[11] = molecular target: Chromo domain-containing protein 1 (Saccharomyces cerevisiae (strain ATCC 204508 / S288c) (Baker's yeast)) (UniProt P32657); assay: ScCHD-1 Enzyme Inhibition Assay; assay type: functional; details: 30 µM; note: in the data most compounds retested in dose-response had high values
Chain of Chromo domain-containing protein 1 (Saccharomyces cerevisiae (strain ATCC 204508 / S288c) (Baker's yeast)) (P32657 whole entry, the tested form may be a part): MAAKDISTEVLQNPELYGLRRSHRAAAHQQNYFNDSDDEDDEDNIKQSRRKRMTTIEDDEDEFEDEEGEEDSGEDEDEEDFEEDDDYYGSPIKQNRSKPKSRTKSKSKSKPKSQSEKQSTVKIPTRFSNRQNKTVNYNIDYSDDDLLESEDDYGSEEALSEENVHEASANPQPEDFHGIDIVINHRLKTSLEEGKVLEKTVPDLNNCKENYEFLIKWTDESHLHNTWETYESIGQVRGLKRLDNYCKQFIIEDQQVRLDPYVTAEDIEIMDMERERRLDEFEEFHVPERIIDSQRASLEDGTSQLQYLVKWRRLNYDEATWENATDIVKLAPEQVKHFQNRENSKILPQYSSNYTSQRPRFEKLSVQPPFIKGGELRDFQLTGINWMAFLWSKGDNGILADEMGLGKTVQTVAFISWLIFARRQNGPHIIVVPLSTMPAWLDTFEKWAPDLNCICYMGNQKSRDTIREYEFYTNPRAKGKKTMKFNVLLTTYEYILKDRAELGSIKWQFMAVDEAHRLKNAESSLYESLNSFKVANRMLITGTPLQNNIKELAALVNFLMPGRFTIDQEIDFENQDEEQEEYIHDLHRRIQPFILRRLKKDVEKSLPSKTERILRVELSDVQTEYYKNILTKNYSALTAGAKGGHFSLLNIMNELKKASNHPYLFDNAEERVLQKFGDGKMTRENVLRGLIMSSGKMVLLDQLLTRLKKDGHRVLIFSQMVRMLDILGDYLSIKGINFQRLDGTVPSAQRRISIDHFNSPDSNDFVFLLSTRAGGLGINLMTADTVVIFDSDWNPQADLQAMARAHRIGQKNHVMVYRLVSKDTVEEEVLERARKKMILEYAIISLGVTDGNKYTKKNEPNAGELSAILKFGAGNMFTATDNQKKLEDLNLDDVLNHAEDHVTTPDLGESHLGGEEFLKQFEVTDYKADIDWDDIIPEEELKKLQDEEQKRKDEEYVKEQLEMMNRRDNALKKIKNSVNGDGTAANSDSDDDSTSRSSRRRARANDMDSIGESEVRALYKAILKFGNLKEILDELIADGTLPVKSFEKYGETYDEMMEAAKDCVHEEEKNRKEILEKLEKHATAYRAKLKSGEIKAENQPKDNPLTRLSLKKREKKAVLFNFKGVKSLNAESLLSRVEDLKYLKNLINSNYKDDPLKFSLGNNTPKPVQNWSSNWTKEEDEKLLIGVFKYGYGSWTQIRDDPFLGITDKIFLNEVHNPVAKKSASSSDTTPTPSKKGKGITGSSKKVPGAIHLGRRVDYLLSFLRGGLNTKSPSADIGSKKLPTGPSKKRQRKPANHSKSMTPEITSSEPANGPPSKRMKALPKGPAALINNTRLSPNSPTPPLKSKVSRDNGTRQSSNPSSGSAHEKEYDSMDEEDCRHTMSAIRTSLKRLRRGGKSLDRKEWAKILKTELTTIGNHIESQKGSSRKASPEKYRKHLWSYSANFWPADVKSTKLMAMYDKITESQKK

Chain of Sialic acid-binding Ig-like lectin 9 (Homo sapiens) (Q9Y336 whole entry): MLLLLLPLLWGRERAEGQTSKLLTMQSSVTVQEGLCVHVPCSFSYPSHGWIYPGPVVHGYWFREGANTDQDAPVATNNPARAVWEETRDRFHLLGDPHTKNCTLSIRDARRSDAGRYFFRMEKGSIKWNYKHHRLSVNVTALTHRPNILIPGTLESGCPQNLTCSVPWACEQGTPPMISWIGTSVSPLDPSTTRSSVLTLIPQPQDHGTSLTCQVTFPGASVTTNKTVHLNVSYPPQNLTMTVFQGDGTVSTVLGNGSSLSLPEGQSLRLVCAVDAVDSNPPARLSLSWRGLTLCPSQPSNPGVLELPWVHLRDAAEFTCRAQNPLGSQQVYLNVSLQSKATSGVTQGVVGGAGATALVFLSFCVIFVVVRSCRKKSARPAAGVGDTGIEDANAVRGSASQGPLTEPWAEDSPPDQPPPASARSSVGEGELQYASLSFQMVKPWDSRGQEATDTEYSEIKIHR
Chain of Protein translocase subunit SecA (Escherichia coli (strain K12)) (P10408 whole entry): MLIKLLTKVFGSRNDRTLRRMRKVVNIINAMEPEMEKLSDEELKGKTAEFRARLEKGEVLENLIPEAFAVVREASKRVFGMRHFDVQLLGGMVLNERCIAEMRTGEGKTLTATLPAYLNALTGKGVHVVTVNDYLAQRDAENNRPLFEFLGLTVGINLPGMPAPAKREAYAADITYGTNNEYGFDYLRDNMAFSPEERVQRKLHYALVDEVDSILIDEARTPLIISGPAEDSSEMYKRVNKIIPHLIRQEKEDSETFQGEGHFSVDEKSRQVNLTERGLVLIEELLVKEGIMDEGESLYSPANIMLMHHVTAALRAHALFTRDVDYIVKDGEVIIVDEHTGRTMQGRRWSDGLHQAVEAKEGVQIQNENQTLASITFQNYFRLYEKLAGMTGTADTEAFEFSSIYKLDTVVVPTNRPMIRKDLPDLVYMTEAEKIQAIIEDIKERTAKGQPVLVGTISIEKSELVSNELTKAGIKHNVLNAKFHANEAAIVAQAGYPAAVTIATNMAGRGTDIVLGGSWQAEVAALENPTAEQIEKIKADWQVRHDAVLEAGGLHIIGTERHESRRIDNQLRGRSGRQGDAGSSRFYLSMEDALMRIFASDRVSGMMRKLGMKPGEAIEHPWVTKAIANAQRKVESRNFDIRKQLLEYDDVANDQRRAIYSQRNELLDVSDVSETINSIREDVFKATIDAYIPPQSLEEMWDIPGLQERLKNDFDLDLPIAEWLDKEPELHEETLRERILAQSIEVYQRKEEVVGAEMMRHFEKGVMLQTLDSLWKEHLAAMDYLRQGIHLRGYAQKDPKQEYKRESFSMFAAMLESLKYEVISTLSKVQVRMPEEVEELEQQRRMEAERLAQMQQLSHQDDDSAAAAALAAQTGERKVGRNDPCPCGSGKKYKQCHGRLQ

Row | Compound | Percent Effect [1] [%] | Percent Effect [2] [%] | Percent Effect [3] [%] | Percent Effect [4] [%] | Percent Effect [5] [%] | Percent Effect [6] [%] | Percent Effect [7] [%] | Percent Effect [8] [%] | Percent Effect [9] [%] | Percent Effect [10] [%] | Percent Effect [11] [%]
1 | O=C(NCCc1ccccc1)C1CCC(Cn2cnnn2)CC1 (stereo not drawn) | -0.876 | -4 | 1.1 | 6.93 | -1.77 | -4.4 | 3.88 | -9.79 | 2.12 | 5.13 | 2.05
2 | CSCCCN1CCCC1c1noc(C)n1 (stereo not drawn) | -0.0492 | 13.2 | -11.1 | -5.04 | 6.39 | 8.43 | 23.7 | 19.4 | 14.2 | 21.9 | -9.94
3 | O=C(c1ccccc1-n1cccn1)N1CCCN(c2cccnn2)CC1 | -2.4 | -15.6 | 5.31 | 10.5 | -0.294 | 1.05 | 9.46 | -6.03 | 0.952 | 9.41 | -13.5
4 | Cc1cnn(C2CN(CC(=O)NCCc3ccccc3)C2)c1 | -3.73 | -10.5 | 3.48 | 3.23 | 1.21 | -2.16 | -0.254 | 8.21 | 5.42 | 13.6 | 4.88
5 | O=C(CC1CC1)N1CCC2(CC1)CN(c1ncccn1)CCO2 | -2.48 | 2.67 | 5.17 | 6.83 | -6.89 | -5.83 | 5.9 | 9.78 | -5.32 | -1.28 | -7.95
6 | NC(=O)NCCC(=O)NCc1cccnc1N1CCc2ccccc2C1 | -1.28 | 18.9 | -5.95 | 12.4 | 6.75 | -3.23 | 4.89 | 1.04 | 7.53 | 23.5 | -7.12
7 | CC(=O)N1CCN(C)CC(COCc2ccccc2)C1 (stereo not drawn) | -5.71 | 12.2 | 7.92 | 3.51 | 4.54 | -2.09 | -1.09 | 6.97 | 4.3 | 6.49 | -11.4
8 | Cc1nnc(N2CCOC(Cn3cccn3)C2)c(C#N)c1C (stereo not drawn) | -1.71 | -5.26 | -36.6 | 1.01 | 2.26 | 4.21 | -0.334 | -3.56 | 2.45 | 0 | -0.172
